High-throughput results deposited in PubChem BioAssay by several laboratories.
Rows were chosen to be rich in hits. Some 2.1% of all compounds tested hit in one or more screens of this group.
Rce1 inhib: yeast Rce1p protease inhibitors, primary screen, biochemical, fluorescence, cell-free homogeneous; CAAX prenyl protease 2 (Saccharomyces cerevisiae (strain ATCC 204508 / S288c)), Q03530; yeast membranes, quenched prenylated peptide cleavage fluorescence; calls only; 290,000 tested, 0.27% active; AID 2563, 2010;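 active = fall in fluorescence gain of 50% or more versus controls, with final raw signal at or below 3038400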;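 note: plate controls were neutral control wells for no effect and wells lacking membranes for full effect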
ADAM10 inh: human ADAM10 inhibitors, primary screen, biochemical, QFRET, HTS; Disintegrin and metalloproteinase domain-containing protein 10 (Homo sapiens), O14672; recombinant ADAM10, EDANS/DABCYL FRET peptide cleavage, 3 h; inhibition, % at 7 µM; 370,000 tested, 0.62% active;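 active = inhibition above a per-campaign cutoff equal to the mean of compounds falling between control-based bounds plus 3 SD, cut at about 20% in these data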;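 note: 0% = DMSO wells while the 100% control is not disclosed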
PLC-gamma1 inh: PLC-gamma1 enzyme inhibitors, primary screen, biochemical, fluorescence, purified enzyme; 1-phosphatidylinositol 4,5-bisphosphate phosphodiesterase gamma-1 (Homo sapiens), P19174; AID 720700, 2013; inhibition, % at 12.2 µM; 370,000 tested, 0.84% active; fluorogenic substrate
Target sequence (P19174 whole entry, looked up): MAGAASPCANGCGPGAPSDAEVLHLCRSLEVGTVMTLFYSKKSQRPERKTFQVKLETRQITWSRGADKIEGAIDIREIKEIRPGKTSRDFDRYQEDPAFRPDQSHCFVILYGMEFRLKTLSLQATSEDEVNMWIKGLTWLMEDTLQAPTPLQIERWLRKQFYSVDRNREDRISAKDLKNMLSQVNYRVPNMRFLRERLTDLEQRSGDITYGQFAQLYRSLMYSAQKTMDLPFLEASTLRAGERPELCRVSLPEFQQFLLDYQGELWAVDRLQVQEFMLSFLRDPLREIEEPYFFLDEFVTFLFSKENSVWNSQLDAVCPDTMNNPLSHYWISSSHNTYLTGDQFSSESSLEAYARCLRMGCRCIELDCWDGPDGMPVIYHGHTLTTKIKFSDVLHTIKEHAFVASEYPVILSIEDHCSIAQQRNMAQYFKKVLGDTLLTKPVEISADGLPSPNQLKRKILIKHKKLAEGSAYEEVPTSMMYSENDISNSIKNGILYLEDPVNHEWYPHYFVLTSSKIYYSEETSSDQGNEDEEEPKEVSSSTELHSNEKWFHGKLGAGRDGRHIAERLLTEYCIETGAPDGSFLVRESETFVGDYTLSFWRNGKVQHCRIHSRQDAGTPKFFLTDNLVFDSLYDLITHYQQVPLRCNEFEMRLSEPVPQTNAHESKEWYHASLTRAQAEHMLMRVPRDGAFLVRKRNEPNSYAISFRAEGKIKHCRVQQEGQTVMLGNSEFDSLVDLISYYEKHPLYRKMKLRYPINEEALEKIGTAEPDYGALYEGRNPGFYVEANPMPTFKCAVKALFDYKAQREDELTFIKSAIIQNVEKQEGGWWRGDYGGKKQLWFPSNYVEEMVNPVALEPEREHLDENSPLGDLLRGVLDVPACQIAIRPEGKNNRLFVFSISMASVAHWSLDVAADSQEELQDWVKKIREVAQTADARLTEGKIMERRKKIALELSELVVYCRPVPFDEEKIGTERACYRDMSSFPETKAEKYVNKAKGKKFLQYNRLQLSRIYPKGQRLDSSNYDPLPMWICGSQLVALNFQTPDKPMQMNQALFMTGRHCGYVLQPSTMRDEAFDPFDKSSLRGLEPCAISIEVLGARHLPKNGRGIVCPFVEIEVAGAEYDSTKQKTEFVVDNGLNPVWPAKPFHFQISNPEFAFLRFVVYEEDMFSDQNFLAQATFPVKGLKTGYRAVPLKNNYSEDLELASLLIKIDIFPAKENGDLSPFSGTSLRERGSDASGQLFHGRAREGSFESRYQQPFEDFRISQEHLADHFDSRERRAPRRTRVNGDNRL
ADAM17 inh: ADAM17 inhibitors, primary screen, biochemical, QFRET | Disintegrin and metalloproteinase domain-containing protein 17 (Homo sapiens), P78536 | recombinant ADAM17, EDANS/DABCYL FRET peptide cleavage | inhibition, % at 6.95 µM | 370,000 tested, 0.83% active;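 active = inhibition above the mean of compounds lying between control limits plus 3 SD, set per campaign, cut at about 8.5% in these data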;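 note: 0% = DMSO-only wells as the low control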
PLC-beta3 inh: human PLC-beta3 inhibitors, primary screen, biochemical, fluorescence; Purified PLC-beta3, fluorogenic substrate; inhibition, % at 12.2 µM; 370,000 tested, 0.18% active; in the data active = inhibition above about 11%;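 note: 0% = median of compound wells on plate and 100% = full blocker control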
PLCgamma1 ctr: PLC-gamma1 enzyme inhibitors, counter-screen for PLC-beta3 inhibitor project, biochemical, fluorescence; shares compounds with PLC-gamma1 inh; purified PLC-gamma1, fluorogenic substrate; inhibition, % at 12.3 µM; 3,300 tested, 3.1% active; AID 743258, 2014
PLCbeta3 conf: PLC-beta3 inhibitor confirmation, biochemical, fluorescence, purified enzyme. shares compounds with PLC-gamma1 inh. fluorogenic substrate fluorescence. inhibition, % at 12.3 µM. 3,300 tested, 1% active. AID 743261, 2014; in the data active = inhibition above about 11%
An asterisk follows results filed as active; i = inactive; / = no result shown. Cut-off read from the data, not from the text of the source, unless noted: active = inhibition above about 9.5%; inactive = the rest.

SMILES	Rce1 inhib	ADAM10 inh	PLC-gamma1 inh	ADAM17 inh	PLC-beta3 inh	PLCgamma1 ctr	PLCbeta3 conf
CCOC(=O)[C@H](CCc1ccccc1)N[C@@H](C)C(=O)N1C(C(=O)O)C[C@@H]2CCC[C@@H]21 (stereo partly specified)	/	17	10*	7	10	-1	-1
Cc1ccc(C(=O)N2CCN(c3nc4ccccc4n3C)CC2)cc1	i	7	4	1	1	/	/
COc1ccc(N2C(=O)c3ccccc3C2O)cc1 (stereo unspecified)	i	5	-6	-3	-5	/	/
COc1ccc(CN2CCOCCOCCOCC2)cc1	i	4	8	-2	13*	7	4
Cc1onc(-c2ccc(Cl)cc2)c1-c1ccn(S(=O)(=O)c2cccc(Cl)c2)n1	/	4	9.8*	5	-2	1	-6
CCN(c1ccccc1)S(=O)(=O)c1ccc(Cl)c(NC(=O)CSc2n[nH]c(N)n2)c1	i	4	1	1	2	/	/
C#CCOCCOCCOCCNc1nc(N2CCN(C(=O)[C@H](CCCN=C(N)N)n3cc(C(N)[C@@H](C)CC)nn3)CC2)nc(N2CCN(C(=O)[C@H](CC(N)=O)n3cc([C@@H](N)C(C)C)nn3)CC2)n1 (stereo partly specified)	/	6	4	2	14*	-1	-2
Cc1ccccc1-n1c(SC(C)C(N)=O)nnc1-c1cccnc1 (stereo unspecified)	i	-4	11*	1	2	-2	1
CCOC(=O)C1CCN(Cc2cnc(Oc3ccc(OC)cc3)s2)CC1	i	2	5	6	11*	-5	-1
CCNc1nc(OC)nc(N2CCC(Cc3ccccc3)CC2)n1	i	11	4	5	11*	-4	-4
CCCc1cc(=O)oc2cc(OC(C)C(=O)NC3CC(C)(C)NC(C)(C)C3)ccc12 (stereo unspecified)	i	-173	-3	-61	-32	/	/
COc1cccc(CN(C)[C@H]2C[C@H]3c4[nH]c5ccccc5c4CCN3C[C@H]2[C@H](C)O)c1OC	/	-16	3	2	0	/	/
N#CC1(NC(=O)COC(=O)c2ccccc2SCC(=O)N2CCCC2)CCCCC1	i	1	0	-5	-7	/	/
COC(=O)[C@]12C[C@H](CC(=O)NCCCN3CCCC3=O)C(=O)N(Cc3ccc4c(c3)OCO4)C1=C[C@H](COCc1ccccc1)O[C@@H]2C	/	2	1	0	0	/	/
CC(=O)c1c(C)nc2ccc(Br)cc2c1-c1ccccc1	i	8	0	1	5	/	/
CCN1CCN(CCC(=O)Nc2ccc3c(c2)OCO3)CC1	i	3	13*	5	9	3	-6
CCOC(=O)c1c(NC(=O)CSc2nnc(C)o2)sc(C)c1C	i	6	9.7*	5	-2	-4	-1
CCC1Sc2ccc(S(=O)(=O)CCC(=O)Nc3ccc(OC(F)(F)F)cc3)cc2NC1=O (stereo unspecified)	i	12	3	0	-7	/	/
O=C(NCc1ccccc1)c1cccc(NC(=O)C2CCCC2)c1	/	-14	0	-4	0	/	/
CC(C)COC(=O)N1CCN(S(=O)(=O)c2ccc3c(c2)CCC3)CC1	/	8	3	2	-1	/	/
FC(F)(F)c1nc(Oc2ccccc2)c2ccccc2n1	i	8	10*	3	2	1	1
CC(C)(C)OC(=O)N1CCC[C@H]1C(=O)N1CCC[C@H]1C(=O)NCc1ccncc1	/	11	12*	2	4	-4	-73
CCC(c1nnnn1-c1ccc2c(c1)OCCO2)N1CCN(CC)CC1 (stereo unspecified)	/	4	10*	0	7	-7	-54
O=C1NC(=S)S/C1=C\C=C\c1ccc([N+](=O)[O-])o1	/	-2	60*	-5	1	32*	-8
CC1(C(=O)NS(=O)(=O)c2ccc(F)cc2F)CCN1C(=O)c1cccc(F)c1 (stereo unspecified)	/	-3	12*	3	9	-7	0
SMILES	Rce1 inhib	ADAM10 inh	PLC-gamma1 inh	ADAM17 inh	PLC-beta3 inh	PLCgamma1 ctr	PLCbeta3 conf
O=C(OCC(=O)c1c[nH]c2ccccc12)c1ccco1	i	4	6	5	11*	-8	-3
CCc1ccc(OCCOCC(O)CN(CCO)CCO)cc1 (stereo unspecified)	i	13	4	2	11*	-10	-5
Cc1cc(C)c(S(=O)(=O)Nc2cccc(/C=C/C(=O)O)c2)c(C)c1	i	-10	-8	-7	-8	/	/
Cc1ccc(C2C(C(=O)c3cccs3)=C(O)C(=O)N2c2nnc(C)s2)cc1 (stereo unspecified)	i	12	-169	-1	-239	/	/
O=C(CSc1ncnc2c1oc1ccccc12)Nc1nc2ccccc2s1	i	10	9.6*	1	8	-5	-5
Nn1c(SCc2cn3cc(Cl)ccc3n2)nnc1-c1ccncc1	i	2	11*	4	-8	-6	-3
O=C1NC(Cc2ccccc2)c2nc3ccc(Br)cc3c(=O)n2-c2cc(Cl)ccc21 (stereo unspecified)	/	11	3	2	1	/	/
COc1ccc(-c2[nH]ncc2/C=N/NC(=O)c2ccncc2)c(OC)c1	i	-2	-2	3	-11	/	/
Cc1nnc2sc(SCC(=O)N3CCCCC3)nn2c1=O	i	6	12*	-3	-3	-7	-1
CCOc1ccc(S(=O)(=O)Nc2cc(Cl)ccc2O)cc1	i	16	13*	3	0	-2	-4
CCN(CC)C(=O)c1[nH]cnc1C(=O)N[C@@H](C)C(=O)OCc1ccccc1	i	-5	2	-5	2	/	/
COc1ccc(CNC(=O)c2ccc(-n3ccnc3)c3ccoc23)cc1OC	/	-12	1	-1	0	/	/
Cc1nn(C)cc1CN(C)C(=O)CCc1nnc(CCC2CCCCC2)o1	i	-13	11*	-2	-2	-5	0
CC1(C(=O)NS(=O)(=O)c2cccc(F)c2)CCN1C(=O)c1ccccc1 (stereo unspecified)	/	-5	0	-2	1	/	/
O=C(Nc1nc([C@@H]2O[C@H](CO)[C@@H](O)[C@H](O)[C@H]2O)cs1)NC(c1ccccc1)c1ccccc1	/	3	2	-2	6	/	/
